Laboratory results published in PubChem BioAssay AID2057 (The Scripps Research Institute Molecular Screening Center, 2009).
Several values for one entry are separate records, joined by “and”; a condition that tells them apart may be missing. Equal values may be shown once. Out of some 320,000 compounds screened, about 2,100 (0.66%) were called active.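 The calls were made as follows: active = inhibition above the mean inhibition of all tested compounds plus 3 SD, set per campaign (cut at about 40% in these data); inactive = the rest.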 This excerpt belongs to a sample that is enriched for actives. Some structures have more than one record in an assay (separate samples or runs), and their calls can disagree.

Biological target: Induced myeloid leukemia cell differentiation protein Mcl-1 (Homo sapiens) (UniProt Q07820)
Sequence (Q07820 whole entry, looked up): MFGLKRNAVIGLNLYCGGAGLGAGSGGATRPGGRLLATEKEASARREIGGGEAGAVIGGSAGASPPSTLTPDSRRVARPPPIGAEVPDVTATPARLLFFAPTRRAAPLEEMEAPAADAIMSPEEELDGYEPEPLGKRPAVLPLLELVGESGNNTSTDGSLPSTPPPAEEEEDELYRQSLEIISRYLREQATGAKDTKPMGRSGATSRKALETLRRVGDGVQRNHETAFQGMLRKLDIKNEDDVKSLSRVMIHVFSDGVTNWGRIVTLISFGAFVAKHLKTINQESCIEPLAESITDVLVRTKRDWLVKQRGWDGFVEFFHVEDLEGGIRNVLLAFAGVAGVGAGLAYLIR
Test: MCL1-BIM peptide interaction disruptors – biochemical, fluorescence polarization, primary screen (AID 2057);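 also: 0% = DMSO wells and 100% = unlabeled Bim-BH3 peptide control; higher means more loss of mP so more displacement of Bim peptide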
Conditions: GST-MCL1 / FITC-Bim-BH3 fluorescence polarization; at 10.9 µM; stronger effect = higher value

inhibition, 2.37% (inactive) and 78.5% (active):
COC(=O)[C@H]1[C@H]2C[C@H]3c4[nH]c5ccccc5c4CCN3C[C@@H]2CC[C@@H]1O

inhibition, inactive:
C=CCc1ccccc1OCC(=O)N/N=C/c1ccccc1OCC -1.1%
Cc1oc2c(c1C(=O)N1CCOCC1)C(=O)c1ccccc1C2=O -4.11%
COCCCNC(=O)CNC(=S)N(Cc1cc(OC)c(OC)c(OC)c1)C1CCCC1 -4.92%
C=CCn1c(SCc2csc(C)n2)nc2scc(-c3ccc(C)o3)c2c1=O -8.6%
CC(=O)Nc1cccc(C(=O)OCC(=O)c2ccc3c(c2)OCO3)c1 0.4%
O=C(CCNC(=O)C1CCN(S(=O)(=O)c2ccccc2)CC1)NC1CC1 1.06%
Fc1cccc(Cl)c1CSc1ccc(-c2ccco2)nn1 17.6%
CC1(OC(=O)C2CCCC2)C(=O)C=C2C=C(c3ccc(C#N)cc3)OC=C2C1=O (configuration not stated) 26.9%
CCn1c(SCc2cc(=O)n3ccsc3n2)nc2ccccc21 8.95%
CCOC(=O)c1oc2c(CN3CCN(CCO)CC3)c(O)c(CC)cc2c(=O)c1-c1nc2ccccc2s1 -0.61%
Cc1ccn2cc(-c3nonc3C)cc2c1 11.9%
CCCSc1ncccc1C(=O)O -3.51%
CC(OC(=O)c1ccccc1NCCO)C(=O)Nc1ccnn1C(C)C (configuration not stated) 1.18%
COc1ccc(NS(=O)(=O)c2ccc(F)cc2F)cn1 8.27%
Cc1nc2cc(S(=O)(=O)C(F)(F)F)ccc2s1 -1.41%
CCOc1ccccc1NC(=S)N1CCN(c2cccc(C)c2C)CC1 4.81%
COC(=O)c1ccc2c(c1)S(=O)(=O)NC(=NCCCN1CCOCC1)S2 -0.08%
Cc1ccc(C(O)P(=O)(OC(C)C)c2ccc(N(C)C)cc2)cc1 (configuration not stated) -0.54%
COc1ccc(OCC(=O)NCCS(=O)(=O)N2CCN(c3ccc(F)cc3)CC2)cc1 2.8%
CC(C)COC(=O)C1C2C=CC3(CN(C(C)c4ccc(Br)cc4)C(=O)C13)O2 (configuration not stated) -1.26%
CC(=O)NC(C)(C)C1CC=C(C)/C(=N\O)C1 (configuration not stated) -0.57%
CCC1(C)Cc2c(sc3nc(SC)[nH]c(=O)c23)CO1 (configuration not stated) 6.42%
CCN(C(=O)CSc1ncnc2sccc12)c1c(N)n(Cc2ccccc2)c(=O)[nH]c1=O 0.53%
O=c1[nH]c2ccc(S(=O)(=O)N3CCCC3)cc2[nH]1 5.45%
Cc1[nH]c2ccccc2c1CCN(Cc1cccs1)C(=S)NC(C)(C)C 7.74%
CC(C)N(C(=O)COC(=O)c1ccccc1C(=O)N1CCN(c2ccc(F)cc2)CC1)C(C)C 11.2%
COC(=O)[C@H](Cc1ccccc1)NC(=O)Nc1ccc(OC)cc1 2.03%
O=C(CCS(=O)(=O)c1ccc(Br)cc1)NCCc1ccc(Cl)cc1 -2.54%
O=C(N/N=C\c1cc(Br)c(Br)o1)C1COc2ccccc2O1 (configuration not stated) 10.5%
COc1cccc(NC(=S)N(CCc2c(C)[nH]c3ccccc23)Cc2ccco2)c1 4.2%
COc1cccc(Nc2ncccc2C(=O)O)c1 1.4%
COc1ccc(CNC(=O)c2cc3c(=O)n4ccccc4nc3n(CC3CCCO3)c2=N)cc1 (configuration not stated) 9.61%
CCCC1NC(=O)NC(C)=C1C(=O)OCC (configuration not stated) -0.76%
C=CCOC(=O)C1=C(C)N=C2SCCC(=O)N2C1/C=C/c1ccccc1OC (configuration not stated) -0.33%
N/C(=N\S(=O)(=O)c1cc(C(F)(F)F)cc(C(F)(F)F)c1)c1cccs1 5.69%
Oc1cc2c(cc1O)CN(C(=S)NCCc1ccc(Cl)cc1)CCC2 34.4%
COc1ccc(O)c(/C=N/N=C/c2cccc([N+](=O)[O-])c2)c1 3.97%
CCSc1nc2sc3c(c2c(=O)[nH]1)CC(C)(C)OC3 7.1%
CC1(C)Cc2c(C#N)c(SCc3nc4ccccc4[nH]3)nc(N3CCOCC3)c2CO1 3.45%
CC12CCC(C(=O)N(c3cccc(Cl)c3)C1=O)C2(C)C (configuration not stated) 4.99%
Cc1cccn2c(=O)c3cc(C#N)c(=O)n(CCCN4CCOCC4)c3nc12 23.2%
COc1cc2c(cc1OC)C(=O)NCC(C)(C)O2 5.06%
O=C(C1=C(O)C(=O)N(Cc2ccccc2)C1c1ccco1)c1ccco1 (configuration not stated) 4.91%
CC1=NN(C(C)C)C(=O)C1 -2.13%
N#CC1=C(N)C(C#N)(C#N)[C@H](c2ccsc2)[C@H]2COCC=C12 32.7%
COc1cccc(-c2nc(CS(=O)CC(=O)NCc3ccc(F)cc3)c(C)o2)c1 (configuration not stated) 0.44%
CCCOc1ccc(Cl)cc1Nc1nc(NCCO)nc(N2CCCC2)n1 3.82%
Cc1ccc(Cc2cnc(NC(=O)/C(C#N)=C/c3ccc(-c4cccc([N+](=O)[O-])c4)o3)s2)cc1 -0.71%
O=C(NC1CCCCC1)N1CCc2[nH]c3ccccc3c2C1 7.44%
Cc1nn(-c2ccc([N+](=O)[O-])cc2)c(N)c1-c1ccccc1 -34.6%
NS(=O)(=O)c1cccc(NC(=O)CC23CC4CC(CC(Br)(C4)C2)C3)c1 -1.18%
CCOC(=O)C(CC)/C(C)=N\NC(=O)c1cccc(C)c1 (configuration not stated) -4.82%
COc1ccc(CNc2nnnn2C)cc1 2.94%
Cc1ccc(C(=O)COC(=O)CCCC(=O)NC2CCCCC2)cc1[N+](=O)[O-] -0.81%
CCOc1ccc(NC(=O)COc2ccc(C(=O)NC3CCCc4ccccc43)cc2OC)cc1 (configuration not stated) -23.3%
CN1C(=O)/C(=C\c2cc(Br)cs2)c2ccccc21 -0.58%
COc1ccc2nc(SCc3ccccc3)nc(C)c2c1 1.99%
COC(=O)C1=C(C)Nc2ncnn2C1c1ccco1 (configuration not stated) 9.97%
O=C(COC(=O)c1ncc(Cl)c(Cl)c1Cl)NNC(=O)c1ccccc1 5.89%
CC1(NC(=O)CCS(=O)(=O)c2ccc(Cl)cc2)CCS(=O)(=O)C1 (configuration not stated) -1.26%
Oc1ccc(-c2onc3ccc(Cl)cc23)cc1 -2.01%
O=C(O)c1ccc2c3c(cccc13)C(=O)N(OS(=O)(=O)c1ccccc1)C2=O -8.23%
O=C(c1ccc(OC2CCN(C(=O)c3cccnc3)CC2)cc1)N1CCCCCC1 1.48%
O=C(COC(=O)c1n[nH]c2ccccc12)NCc1ccccc1 -0.26%
CCC1SC2=NCCN2C1(O)c1ccc(Cl)cc1 (configuration not stated) 7.57%
COc1ccc(/C=N/NC(=O)c2ccncc2)cc1CN1CCCc2ccccc21 9.1%
CCOC(=O)c1ccc(NC(=O)Cn2cnc3cc(C)c(C)cc32)cc1 5.35%
Cc1nc(-c2ccc(F)cc2)c(CC(=O)N2CCN(S(=O)(=O)c3ccc(F)cc3)CC2)s1 -0.35%
CCCCNc1nc2ccccc2nc1NS(=O)(=O)c1cccs1 2.76%
Cc1ccc(C(=O)NC2CCCC(C)C2C)cc1S(=O)(=O)N1CCCCC1 (configuration not stated) -1.76%
O=c1[nH]c(N2CCOCC2)nc2ccccc12 2.38%
COc1cc(/C=N\Nc2ccc([N+](=O)[O-])cn2)ccc1OCC(=O)O -10.5%
OCC1(Cc2ccccc2C(F)(F)F)CCN(Cc2ccncc2)CC1 4.27%
Cc1nn(C)c(Oc2ccccc2)c1CCNS(=O)(=O)c1ccc(F)cc1 2.92%
CC(=O)Nc1ccc(S(=O)(=O)N2CCC(C(=O)NC3CC3)CC2)cc1 -6.89%

inhibition, active:
Fc1ccc(CNc2nc3ccccc3n3nnnc23)cc1 60.1%
CC[C@]1(O)C[C@@H]2CN(CCc3c([nH]c4ccccc34)[C@@](C(=O)OC)(c3cc4c(cc3OC)N(C)[C@H]3[C@@](O)(C(=O)OC)[C@H](OC(C)=O)[C@]5(CC)C=CCN6CC[C@]43[C@@H]65)C2)C1 119%
Cc1ccc(C(=O)N/N=C\c2cc(Br)c(Br)o2)cn1 46%
CSc1c(SCc2ccccc2)cnn(Cc2ccccc2)c1=O 181%
Clc1ccccc1CSc1nnc(-c2ccco2)c(-c2ccco2)n1 79.9%
Nc1cccc2c1C(=O)N(Cc1nnc(-c3ccccc3Br)o1)C2=O 54.3%
Cc1nnc(NC(=O)/C=C/c2ccco2)s1 53.5%
Cc1ccc(S(=O)(=O)C(C#N)c2nc3ccccc3nc2N2CCCC2)cc1C (configuration not stated) 75.8%
COc1ccc2[nH]c(C)c(CCN(Cc3cccs3)C(=S)Nc3ccccc3OC)c2c1 65.3%
Cc1coc2c(O)cc3c(c12)OC1(N2CCCCC2)C(=O)NCCCC31 (configuration not stated) 48.6%
CC[N+](C)(CC)CCC[n+]1c(-c2ccccc2)c2cc(N)ccc2c2ccc(N)cc21 122%
CC(C)(C)c1ccc(/C=C2\Oc3c(ccc(O)c3CN3CCN(CCO)CC3)C2=O)cc1 49.7%
CCOC(=O)c1cc2n(c1N)-c1ccccc1C2=O 153%
Cc1cccn2c(=O)c3cc(C#N)c(=NC(=O)c4cccnc4)n(CC4CCCO4)c3nc12 (configuration not stated) 44.1%
Cc1ccc(-c2nc(SCC(=O)Nc3ccccc3OC(F)F)c3c(C)c(C(=O)O)sc3n2)cc1 54.1%
CC/C(C)=N/Nc1nc2sc3c(c2c(=O)[nH]1)CC(C)(C)OC3 85%
